From PubChem BioAssay (NCI)
The panel holds about 83,000 compounds, 20% with a hit somewhere; the sample as a whole holds those more often.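 Activity criterion: percent growth below 10, measured after cells in 96-well plates were exposed to a single compound concentration for 48 hours.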 Activity calls are given as the source filed them.

System: T-47D breast
Test: NCI-60 one-dose screen, 48 h (100 = growth as untreated, 0 = no growth, -100 = all killed)
Conditions: 10 µM unless noted
Protocol: Growth inhibition of the T-47D human tumor cell line is measured as a screen for anti-cancer activity. Cells are grown in 96 well plates and exposed to the test compound for 48 hours. Compounds are tested at a single concentration, which is 10^-5 M for most compounds. The reported endpoint is percent growth (GI% or GIPRCNT), where numbers from 0 - 100% represent growth inhibition, and numbers from -100% - 0 represent cell death. For example, a value of 40 represents 60% growth inhibition. A value of 0 means no net growth occurred over the course of the experiment. A value of -40 indicates 40% of cells at the beginning of the experiment died by the end of the experiment. A value of -100 means all cells are dead at the end of the experiment.
NCI-60 Human Tumor Cell Lines Screen was performed using the standard one-dose NCI protocol, which is described in more detail at https://dtp.cancer.gov/discovery_development/nci-60/default.htm.
Compounds with GIPRCNT values below 10 were considered active. Activity score was based on GIPRCNT using the following formula: […]
Score is 0 for GIPRCNT values of 100 or above, 50 for GIPRCNT values of 0, and 100 for GIPRCNT values of -100.

SMILES | growth
C=CC(=O)NC(O)C(Cl)(Cl)Cl (stereo not given) | 93.4% (inactive)
Nc1cccc2c1Oc1ccccc1O2 | 115% (inactive)
CCC(CC)(c1ccccc1)C(OC(N)=O)c1ccccc1 (stereo not given) | 82.2% (inactive)
O=C1NC(=O)C(CN2C(=O)C3(c4ccccc42)[C@H](Cl)C(=O)N3c2ccccc2)C(=O)N1 (stereo not given in full) | 38.1% (inactive)
CC(N)Cc1ccc(O)cc1 (stereo not given) | 98.3% (inactive)
Nc1nc(N)c(-c2ccc(Cl)c(Cl)c2)c(/C=C/c2ccc(S(=O)(=O)F)cc2)n1 | 96.1% (inactive)
O=C(Nc1ccc(S(=O)(=O)F)cc1)Oc1ccccc1 | 95.9% (inactive)
C[CH2][Pb]([CH2]C)([CH2]C)[O]C(=O)c1ccc(N)cc1 | 47.6% (inactive)
CC(=O)N1N=C(c2ccccc2)CC1c1sc(N(CCCl)CCCl)nc1Cl (stereo not given) | 82.3% (inactive)
C[CH2][Pb]([CH2]C)([CH2]C)[O]C(=O)COC | 17.2% (inactive)
CNC(=O)Oc1ccccc1-c1ccccc1 | 105% (inactive)
CN1CC2CCC(C1)C2=O | 102% (inactive)
CN1C(=O)NC(=O)C(N=Nc2ccc(Cl)cc2)C1=O (stereo not given) | 101% (inactive)
Nc1ncnc2c1c(C(=O)NO)cn2C1OC(CO)C(O)C1O (stereo not given) | -11.1% (active)
CCCC(C)(C)c1ccc2c(c1)OC(C)(C)[C@@H]1CC=C(C)C[C@@H]21 | 97.2% (inactive)
CC1CC=CCC12C(=O)NC(=S)NC2=O (stereo not given) | 98.2% (inactive)
Cc1cc(C)nc(C)c1.[Cl][Hg][Cl] | 81.8% (inactive)
O=S(=O)(c1ccc(Cl)cc1)C(Cl)(Cl)Cl | 11.4% (inactive)
CC(/C=N/N=C(N)N)=N/N=C(N)N | 60.1% (inactive)
COc1cc(N(CCCl)CCCl)ccc1C=Nc1ccccc1C(=O)O | 97.6% (inactive)

SMILES | growth
O=C(O)C1[O][Sb][O]C1C(=O)O (stereo not given) | 89.3% (inactive)
O=[N+]([O-])c1ccc(/C=C/C=C/c2ccc(S(=O)(=O)F)cc2)c(Cl)c1 | 86.2% (inactive)
[Br][Pb]([c]1ccccc1)([c]1ccccc1)[c]1ccccc1 | -72% (active)
O=C(CC1(O)C(=O)Nc2ccc(F)cc21)c1ccc(C(=O)NCC2CCC3(CC2)OOC2(CCCCC2)OO3)cc1 (stereo not given) | 29.6% (inactive)
CC1(C)N=C(N)N=C(N)N1c1cccc(C(=O)Nc2cccc(S(=O)(=O)F)c2)c1 | 84% (inactive)
O=C(C(=O)N1CCCC1)c1cn(CCCCCn2cc(C(=O)C(=O)N3CCCC3)c3ccccc32)c2ccccc12 | 91.3% (inactive)
NC(Cc1ccc2c(c1)OCO2)c1ccc2c(c1)OCO2 (stereo not given) | 113% (inactive)
Cc1cc(N(CCCl)CCCl)ccc1C=Nc1ccc2ccccc2c1 | 5.25% (active)
CNC(=O)Oc1ccccc1 | 133% (inactive)
C#CC1(O)CCC2(C)C(CCC3C4CCC(=O)C4(C)CCC32)C1 (stereo not given) | 96.1% (inactive)
OC1(c2ccc(Cl)cc2Cl)c2ccccc2C2=NCCN21 (stereo not given) | 93.3% (inactive)
O=S(=O)(O)c1ccc(-c2ccc([As](=O)(O)O)cc2)cc1 | 89.5% (inactive)
CNC(=O)Oc1cccc(N(C)C)c1 | 104% (inactive)
CCOC(=O)c1cnc(SCc2ccc(Cl)c(Cl)c2)nc1N1CC1 | 58.6% (inactive)
COc1ccc2c(c1)NC1=C(C(=O)OC1)C2c1cc(OC)c(OC)c(OC)c1 (stereo not given) | 25.1% (inactive)
COc1cc(CNCCc2ccc(Cl)cc2)cc(OC)c1O | 61.7% (inactive)
CC(C)(C)N(Cc1ccccc1)N=O | 97.3% (inactive)
C[C@]12CC[C@@H]3C4=C(CC[C@H]3[C@@H]1CC[C@@H]2O)CC(=O)CC4 | 95.4% (inactive)
N#[N+]c1nc2nc(N)[nH]c(=O)c2[nH]1 | 100% (inactive)
CSc1ccccc1NP1(=O)OCC(C)([N+](=O)[O-])CO1 (stereo not given) | 96% (inactive)
